From ChEMBL document CHEMBL1157539, “Thousands of chemical starting points for antimalarial lead identification” (Nature, 2010)

system: Plasmodium falciparum; test: GSK_TCMDC: Inhibition of Plasmodium falciparum Dd2 in whole red blood cells, using parasite LDH activity as an index of growth. Test compounds present at 2uM; assay type: functional

**Q.** For O=C(Nc1cc(Cl)ccc1-n1cncn1)C1(c2ccccc2)CC1, which Inhibition is on record?
**A.** 91%

**Q.** Which Inhibition does the source give for Cc1cc(NC(=O)NCCN2CCC(NS(=O)(=O)c3ccc(Br)cc3)C2)c2ccccc2n1.O=C(O)C(F)(F)F (configuration not stated) here?
**A.** 51%

**Q.** How did the Inhibition turn out when Cn1nccc1C(=O)NCCNCc1ccc(-c2cccc(-c3nc4cc(C(F)(F)F)ccc4[nH]3)c2)cc1.O=C(O)C(F)(F)F was run?
**A.** 99%

**Q.** How did the Inhibition turn out when O=C(Nc1ccc(Cl)cc1)Nc1ccc(-c2cccc(-c3nc4cc(F)ccc4[nH]3)c2)cc1 was run?
**A.** 96%

**Q.** How did the Inhibition turn out when CC1CN(Cc2cccc(-c3ccc(-c4nc5cc(F)ccc5[nH]4)cc3)c2)CC(C)O1.O=C(O)C(F)(F)F (configuration not stated) was run?
**A.** 88%

**Q.** For CN(C)c1ccc(-c2csc(C(=O)NC3CCN(Cc4ccc(C(C)(C)C)cc4)C3)c2)cc1.O=C(O)C(F)(F)F (configuration not stated), which Inhibition is on record?
**A.** 50%

system: HepG2; test: GSK_TCMDC: Percent inhibition of human HepG2 cell line. Test compounds present at 10uM.; assay type: functional

**Q.** For O=C1c2cc(I)ccc2SC1c1ccccc1 (configuration not stated), which Inhibition is on record?
**A.** 0%

**Q.** For O=C(N[C@@H](CC1CCCCC1)C(=O)NCCN1CCCCC1)c1ccc(O)c(-c2cccc(C(F)(F)F)c2)c1, which Inhibition is on record?
**A.** 0%

**Q.** Which Inhibition does the source give for COc1ccc(C(=O)CCC(=O)N(CCSC(C)(C)C)Cc2ccc(-c3ccc(CNCCc4ccc(S(C)(=O)=O)cc4)cn3)cc2)cc1F.O=C(O)C(F)(F)F here?
**A.** 9%

**Q.** How did the Inhibition turn out when NC(=O)c1ccccc1OCC(=O)Nc1cccc(-c2ccc(-c3nc4ccccc4[nH]3)cc2)c1 was run?
**A.** 66%

**Q.** With COCCN(CCOC)c1ncc(-c2ccsc2)c(-c2nc(C)c(C)s2)n1 as the molecule, how does the Inhibition read?
**A.** 1%

**Q.** Which Inhibition does the source give for O=C(Nc1ccc(Cl)cc1)Nc1ccc(-c2cccc(-c3nc4ccccc4[nH]3)c2)cc1 here?
**A.** 69%

**Q.** COc1cc(OC)c(NC(=O)Nc2ccnc3ccccc23)cc1Cl was tested. Which Inhibition did it give?
**A.** 19%

**Q.** With Cc1cccc(CNc2ncc(C)c(NCCC(=O)Nc3ccccc3)n2)c1.O=C(O)C(F)(F)F as the molecule, how does the Inhibition read?
**A.** 18%

**Q.** With Cc1c(NC(=O)COc2ccc(Cl)cc2C(=O)c2cc(F)cc(C(F)(F)F)c2)ccc2ncsc12 as the molecule, how does the Inhibition read?
**A.** 0%

**Q.** How did the Inhibition turn out when CCn1c(SCC(=O)Nc2cc(C(F)(F)F)ccc2Cl)nc2ccccc2c1=O was run?
**A.** 8%

**Q.** With Cc1cc(N2CCCC2)nc(Nc2ccc(NC(=O)C(C)Oc3ccccc3)cc2)n1 (configuration not stated) as the molecule, how does the Inhibition read?
**A.** 42%

**Q.** With CC1(C)N=C(N)N=C(N)N1c1ccc(Br)cc1.Cl as the molecule, how does the Inhibition read?
**A.** 52%

**Q.** With COc1cc(C2C(Oc3ccccc3)C(=O)N2Cc2ccc(F)cc2)cc(OC)c1OC (configuration not stated) as the molecule, how does the Inhibition read?
**A.** 0%

**Q.** Which Inhibition does the source give for CN1CCc2ccc(NC(=O)Nc3cccc([N+](=O)[O-])c3)cc2C1 here?
**A.** 0%

**Q.** How did the Inhibition turn out when Cc1noc(-c2cccs2)c1C(=O)NC(C)c1cccc2ccccc12 (configuration not stated) was run?
**A.** 0%

**Q.** With Cc1cc(NC(=O)NCCN2CCC(NC(=O)c3ccc(C(F)(F)F)cc3)CC2)c2ccccc2n1.O=C(O)C(F)(F)F as the molecule, how does the Inhibition read?
**A.** 3%

**Q.** How did the Inhibition turn out when O=C(NC(NC(=S)Nc1ccc([N+](=O)[O-])cc1)C(Cl)(Cl)Cl)c1cccc(Cl)c1 (configuration not stated) was run?
**A.** 24%

**Q.** With Cc1cc(Cl)c(S(=O)(=O)N2CCc3ccccc32)cc1OCC(=O)NC1CCCCC1 as the molecule, how does the Inhibition read?
**A.** 28%

**Q.** Which Inhibition does the source give for CCCCN(Cc1cnccc1-c1ccc(Br)cc1)c1ccc(C(O)(C(F)(F)F)C(F)(F)F)cc1.O=C(O)C(F)(F)F here?
**A.** 10%

**Q.** CCN(CC)S(=O)(=O)c1ccc(C=CC(=O)Nc2cc(Cl)ccc2N2CCOCC2)cc1 was tested. Which Inhibition did it give?
**A.** 3%

**Q.** How did the Inhibition turn out when Cc1c(C)n(C2CCCCC2)c2ncnc(OC3CCN(CC(=O)N4CCCC4)CC3)c12 was run?
**A.** 31%

**Q.** Which Inhibition does the source give for CC(=O)c1ccc2c(c1)CCN(CCC1CCC(NC(=O)c3cc4ccccc4[nH]3)CC1)CC2.Cl (configuration not stated) here?
**A.** 64%

**Q.** NCCCN(Cc1ccc(Cl)c(Cl)c1)C(=O)Nc1ccc(Cl)c(Cl)c1 was tested. Which Inhibition did it give?
**A.** 100%

**Q.** O=C(Nc1cccc(-c2cccc(-c3nc4cc(C(F)(F)F)ccc4[nH]3)c2)c1)c1ccoc1 was tested. Which Inhibition did it give?
**A.** 32%

**Q.** With CCOC(=O)c1ccc(NC(=O)N[C@@H](Cc2ccccc2)C(=O)NC2CCN(Cc3ccc(O)c(OC)c3)C2)cc1 (some centres not stated) as the molecule, how does the Inhibition read?
**A.** 0%

**Q.** Which Inhibition does the source give for Br.N=C1N=C(N)NC2(CCCCC2)N1OCCOc1ccc(Cc2ccccc2)cc1 here?
**A.** 34%

**Q.** For COc1cc(C)c(NC(=O)c2cccc3c(=O)c(C)c(-c4ccccc4)oc23)cc1OC, which Inhibition is on record?
**A.** 96%

**Q.** CCCCCCCN1CC[C@@H](CCCc2ccnc3ccc(OCCN4CCNCC4)cc23)[C@@H](CC)C1.Cl was tested. Which Inhibition did it give?
**A.** 82%

**Q.** For COc1ccc(NC(=O)Nc2ccc(C)c(-c3ccc(C(=O)NCCN4CCCC4)cc3)c2)cc1, which Inhibition is on record?
**A.** 18%

**Q.** Which Inhibition does the source give for COc1ccc(S(=O)(=O)N2CCC(NS(=O)(=O)c3ccc(F)cc3)CC2)cc1 here?
**A.** 3%

**Q.** Which Inhibition does the source give for COc1cc2c(c(Cl)c1OC)CCN(Cc1ccccc1)CC2c1ccc(NC(=O)C(F)(F)F)cc1 (configuration not stated) here?
**A.** 0%
